Where “and” joins values, the source holds several entries; their conditions need not be identical. Equal values may be shown once. Inconclusive results are not listed. Calls of active or inactive are those of the source. Calls come from the whole dose curve; as a rule, active = well fitted cell-killing curve with a large enough effect; inconclusive = small, poorly fitted or top-dose-only effect, or effect the other way; inactive = no such curve, though single readings can be large or run the other way.
Potency is the fitted concentration of half-maximal effect.

One test is described as follows: Viability qHTS for spleen associated tyrosine kinase inhibitor (SYKi) naive MV4-11 cells (AID 1963823). Note: nearly all actives have a fitted effect of over 40% in size. The settings on record: MV4-11 AML viability, CellTiter-Glo luminescence, 72 h; series mostly up to 45 µM. An outline of the steps:
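CellTiter-Glo luminescence, 10 min room-temperature incubation, gave viability. Cells: naive MV4-11 (500/well), treated 72 hr at 37 C, 5% CO2.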
(In qHTS, concentration-response curves come from the screen itself.)
Turning to `CCO[C@H]1O[C@@H]2OC3(C)CC[C@H]4[C@H](C)CC[C@@H]([C@H]1C)[C@@]24OO3`, the Potency is 4220 nM (active).

As to `Nc1ccc(Cl)cc1`, the Potency entry was “inactive”. `CC1(C)CC[C@]2(NC(=O)C(C)(F)F)CC[C@]3(C)[C@H](C(=O)C=C4[C@@]5(C)C=C(C#N)C(=O)C(C)(C)[C@@H]5CC[C@]43C)[C@@H]2C1`: the Potency is 3320 nM (active).

A short description of a further test: Viability qHTS for spleen associated tyrosine kinase inhibitor (SYKi) drug resistant MV4-11 cells (AID 1963824). Note: nearly all actives have a fitted effect of over 35% in size. The conditions noted are these: SYKi-resistant MV4-11 viability, CellTiter-Glo, 72 h; series mostly up to 45 µM. An outline of the steps: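 SYK inhibitor-resistant MV4-11 AML cells, 500 per well, added to predispensed compounds and incubated 72 hr at 37 C, 5% CO2. Viability measured by CellTiter-Glo luminescence after 10 min at room temperature.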
For the compound `CC(C)[C@]12O[C@H]1[C@@H]1O[C@]13[C@]1(O[C@H]1C[C@H]1C4=C(CC[C@@]13C)C(=O)OC4)[C@@H]2O`, the Potency is 9.2 nM (active) and 16.6 nM (active). Take `C/C(=C\c1csc(C)n1)[C@@H]1C[C@@H]2O[C@@H]2CCC[C@H](C)[C@H](O)[C@@H](C)C(=O)C(C)(C)[C@@H](O)CC(=O)O1`: the Potency was 5.8 nM (active).

For `C/C1=C/C[C@@H](/C(C)=C/c2csc(C)n2)OC(=O)C[C@H](O)C(C)(C)C(=O)[C@H](C)[C@@H](O)[C@@H](C)CCC1`, the Potency is 33.2 nM (active).

Consider `C[N+]1(CCF)[C@@H]2CC[C@H]1CC(OC(=O)C(O)(c1ccccc1)c1ccccc1)C2` (stereo not given in full), for which the Potency entry was “inactive”. Consider `C=CCN1CC[C@]23CCCC[C@H]2[C@H]1Cc1ccc(O)cc13`, for which the Potency entry was “inactive”.

For the compound `O=C(NC(=O)c1c(F)cccc1F)Nc1cc(Cl)c(OC(F)(F)C(F)C(F)(F)F)cc1Cl` (stereo not given), the Potency was 16800 nM (active). `CO[C@H]1CCC(O[C@H]2C[C@H]([C@]3(C)CC[C@]4(C[C@H](O)[C@@H](C)[C@@H]([C@@H](C)/C=C(\C)C(=O)[C@H](C)C[C@H](C)C(=O)O)O4)O3)O[C@]3(O[C@@H]([C@H]4O[C@@](O)(CO)[C@H](C)C[C@@H]4C)C[C@@H]3C)[C@@H]2C)O[C@@H]1C` (stereo not given in full): the Potency is 209 nM (active).

Consider `COc1ccc(Cc2nccc3cc(OC)c(OC)cc23)cc1OC`, for which the Potency is 7.5 µM (active) and 2.95 µM (active).

In the case of `C[C@]12CC[C@@H]3c4ccc(OC(=O)N(CCCl)CCCl)cc4CC[C@H]3[C@@H]1CC[C@@H]2O`, the Potency entry is “inactive”. On the same count and under the same terms, the same measure for `CCOC(=O)CC(SP(=S)(OC)OC)C(=O)OCC` (stereo not given): “inactive”.

For the compound `C/C=C(\C)C(=O)N[C@@H](c1ccccc1)[C@@H](O)C(=O)O[C@H]1C[C@@]2(O)[C@@H](OC(=O)c3ccccc3)[C@@H]3[C@]4(OC(C)=O)CO[C@@H]4C[C@H](O)[C@@]3(C)C(=O)[C@H](OC(C)=O)C(=C1C)C2(C)C`, the Potency was 23.5 nM (active).

For `C/C(=C\c1csc(C)n1)[C@@H]1C[C@@H]2O[C@]2(C)CCC[C@H](C)[C@H](O)[C@@H](C)C(=O)C(C)(C)[C@@H](O)CC(=O)O1`, the Potency was 4.7 nM (active). On the same count and under the same terms, the same measure for `O=C(NCCCNc1nc(Nc2ccc(N3CCOCC3)cc2)ncc1C1CC1)C1CCC1`: 166 nM (active); for `CO/C=C(/C(=O)OC)c1ccccc1Oc1cc(Oc2ccccc2C#N)ncn1`: 8630 nM (active). Regarding `CN1[C@H]2CC(O)C[C@H]1[C@H]1O[C@H]12` (stereo not given in full), the Potency entry is “inactive”. The same measure, in the same setting: in the case of `Clc1ccc(CCC(Cn2ccnc2)Sc2c(Cl)cccc2Cl)cc1` (stereo not given) it was 11.9 µM (active) and 18.6 µM (active); in that of `c1ccc2c(c1)Sc1ccccc1N2CC1CN2CCC1CC2` (stereo not given), 26600 nM (active). Same read-out and setting: in the case of `NN=C(N)N` it was “inactive”; in that of `Cc1nnc2n1-c1sc(CCc3ccc(CC(C)C)cc3)cc1C(c1ccccc1Cl)=NC2C` (stereo not given), 4110 nM (active); in that of `CCCCC1C(=O)NC(=O)N(C2CCCCC2)C1=O` (stereo not given), “inactive”.

As to `CCO[C@H]1O[C@@H]2OC3(C)CC[C@H]4[C@H](C)CC[C@@H]([C@H]1C)[C@@]24OO3`, the Potency is 2990 nM (active). Regarding `Nc1ccc(Cl)cc1`, the Potency entry was “inactive”.

Source of the values: PubChem BioAssay (NCATS).
